The campaign covered roughly 200,000 compounds. About 65 (0.03%) were called active.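 The calls were made as follows: active = over 50% inhibition of tissue-nonspecific alkaline phosphatase at 20 µM in the single-dose screen; inactive = the rest.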 Only a selection was taken, and actives are over-represented in it overall.
These compounds were tested against Alkaline phosphatase, tissue-nonspecific isozyme (Homo sapiens) (UniProt P05186) (assay: human TNAP enzyme inhibitors, primary screen, biochemical, luminescent, high phosphate acceptor level, uHTS (AID 1135;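 also: plate controls were DMSO wells for no effect and EDTA-quenched wells as full inhibition for full effect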)). Conditions: purified TNAP, CDP-star luminescence, 1 M DEA; at 20 µM; stronger effect = higher value.
Chain of Alkaline phosphatase, tissue-nonspecific isozyme (Homo sapiens) (P05186 whole entry, looked up): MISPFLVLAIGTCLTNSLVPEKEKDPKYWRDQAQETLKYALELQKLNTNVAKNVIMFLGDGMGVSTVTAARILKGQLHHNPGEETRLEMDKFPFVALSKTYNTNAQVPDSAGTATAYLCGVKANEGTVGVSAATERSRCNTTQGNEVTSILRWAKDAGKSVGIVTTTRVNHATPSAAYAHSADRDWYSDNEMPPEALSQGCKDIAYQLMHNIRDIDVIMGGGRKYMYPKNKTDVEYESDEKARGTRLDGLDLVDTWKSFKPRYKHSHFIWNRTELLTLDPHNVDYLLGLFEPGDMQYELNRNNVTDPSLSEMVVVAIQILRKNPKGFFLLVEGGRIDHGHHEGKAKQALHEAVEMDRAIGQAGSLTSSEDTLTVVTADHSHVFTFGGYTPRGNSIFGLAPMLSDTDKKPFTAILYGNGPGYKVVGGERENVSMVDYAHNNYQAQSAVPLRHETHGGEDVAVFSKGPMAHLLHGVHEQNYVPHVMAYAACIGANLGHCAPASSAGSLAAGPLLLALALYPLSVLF

inhibition, inactive:
COc1cccc(C(=O)Oc2cc(C)[nH]c(=O)c2[N+](=O)[O-])c1 -4.1%
CCOC(=O)c1c(NC(=O)C2CC=CCC2C(=O)O)sc(C)c1CC (centres undefined) 2%
CCc1ccc(CN2C(=O)c3ccccc3C2C(=O)NCC2CCCO2)cc1 (centres undefined) 2.3%
COc1ccc(NC(=S)NCCN2CCC(C)CC2)cc1 -0.4%
OC(CN=c1sc2ccccc2n1CC(O)COc1ccccc1)COc1ccccc1 (centres undefined) -2%
CCNS(=O)(=O)c1ccc(NC(=O)c2cncc(Br)c2)cc1 -1%
COCCn1c(SCC(=O)Nc2ccc3c(c2)CCC3)nc2ccccc2c1=O -1.3%
O=C1CCC/C(=N\NC(=O)NC2CCCCC2)C1 3.6%
O=C(CCCCCNC(=O)c1ccccc1)N/N=C/c1ccccc1 -6.8%
CCOC(=O)/C(=N\Nc1cc(Cl)ccc1Cl)N1CCN(C)CC1 3.4%
COC(=O)c1c(NC(=O)c2c(Cl)cnn2C)sc(C)c1C -0.7%
Cc1ccc(C)c(NS(=O)(=O)c2ccc(OCC(=O)NCc3cccnc3)cc2)c1 3.1%
O=C(Nc1ccccc1C(=O)N1CCOCC1)c1ccc(Cl)cc1 -6.3%
CC1=C[C@H]2Cc3cc(C)cc(C)c3S(=O)(=O)[C@@H]2C=C1 1.3%
Cc1[nH]c2ccccc2c1C(=O)COC(=O)c1c(-c2ccccc2)noc1C -2.1%
Cc1cccc(N2CCN(c3ccc(NC(=O)/C=C\C(=O)O)cc3)CC2)c1 -4.5%
S=C(Nc1ccc(Br)cc1Cl)NC1CCN(Cc2ccccc2)CC1 -5.2%
CCOc1ccc(NS(=O)(=O)c2cc(C)c(C)cc2C)cc1 -1.7%
O=C(CN1CCN(c2ccc(Cl)cc2)CC1)NCc1cccs1 -1.4%
CC(=O)N/N=C/c1cc2c(cc1[N+](=O)[O-])OCO2 2.5%
Cc1ccc(-c2nc(-c3cccnc3)sc2CC(=O)Nc2ccc(C)c(Cl)c2)cc1 -1.4%
Cc1ccc(NC(=O)c2sccc2C)cc1[N+](=O)[O-] 0.9%
O=C(O)c1ccccc1-c1ccccc1C(=O)NCc1cccnc1 3.5%
Cc1ccc(SCCC(=O)NC(C(C)C)C(C)C)cc1 -0.8%
N#Cc1c(NC(=O)CCCl)sc2c1CCCCC2 0.1%
NNC(=O)COc1ccc(C2SCCS2)cc1 -6.7%
C[C@@H](O)c1nc2ccccc2n1N -1.1%
Cc1ccc(CSCC(N)C(=O)O)cc1 (centres undefined) 0.6%
CC(C)Oc1ccc(Cc2n[nH]c(=S)n2Cc2ccccc2)cc1Cl -3.4%
CN(CCOc1ccc(Br)cc1)CC(=O)Nc1cccc(S(=O)(=O)NC2=NCCC2)c1 -4.6%
Cc1ccc(OCc2n[nH]c(=S)n2-c2ccccc2)cc1 -3.4%
Cc1ccccc1CSCCNC(=O)c1ccc(N(C)S(=O)(=O)c2ccccc2)cc1 -8.8%
Cc1nnc(SCc2cccc(Cl)c2)n(N)c1=O -2.2%
Oc1ccc(/C=N/N(Cc2ccccc2)c2ccccc2)cc1 -6.2%
CCCC(=O)NC(=S)Nc1ccc(CN2CCOCC2)cc1 -4.1%
COc1cc(C2OC(c3cc(OC)c(OC)c(OC)c3)C(C)C2C)cc(OC)c1OC (centres undefined) -2.4%
O=C(Nc1ccc2c(c1)OCO2)c1sc2cc(Cl)ccc2c1Cl 0.3%
Cc1ccccc1Nc1nc(N)nc(CSc2nnc3ccccn23)n1 -3.4%
COc1ccc(CCc2nnc(CCC(=O)NCc3cnn(-c4ccccc4C)c3)o2)cc1 1.5%
CN(C)S(=O)(=O)c1ccc(N2CCCC2=O)c([N+](=O)[O-])c1 -2.1%
O=C(Nc1cccnc1)c1cc2cc(Br)ccc2oc1=O -1.6%
S=C(NCCc1ccccc1)NCC1CCCO1 (centres undefined) -0.7%
Cc1cccc(C2=N/C(=C/c3cccs3)C(=O)O2)c1 -2.6%
O=C(COC(=O)[C@H](Cc1ccccc1)NC(=O)c1cccs1)Nc1cc(F)ccc1F -1.2%
CCCCNC(=O)C1CCC(CNS(=O)(=O)c2ccc(NC(C)=O)cc2)CC1 (centres undefined) -2.5%
C/C(=N/NC(=O)CSc1ccccn1)c1ccc([N+](=O)[O-])cc1 -4.8%
O=[N+]([O-])c1ccc(N/N=C2/CCCCC2c2ccccn2)c([N+](=O)[O-])c1 (centres undefined) 4%
COc1ccc(F)cc1C(=O)C1CCCN(C(=O)CCc2ccccn2)C1 (centres undefined) 0.9%
COc1ccc([N+](=O)[O-])cc1NC(=O)CC1SC(=Nc2cccc(C)c2C)N(/N=C(\C)c2ccc(C)cc2)C1=O (centres undefined) -3.9%
COc1ccc(CCNC2=C(Cl)C(=O)N(Cc3ccccc3)C2=O)cc1OC 0.7%
CCN1CCN(c2cc3nc(C)n(Cc4ccccc4)c(=O)c3cc2NC(=O)c2ccccc2F)CC1 -2.8%
CN(C)c1ccc(/C=N/Nc2cc(N3CCOCC3)nc(N3CCOCC3)n2)cc1 -5.4%
COC(=O)C(C(=O)Nc1cccc(Cl)c1C)C1CCCC1 (centres undefined) -6.6%
CC(=O)Nc1ccc(NC(=O)C(C)OC(=O)c2ccccc2C(=O)c2ccc(Cl)c([N+](=O)[O-])c2)cc1 (centres undefined) 0.3%
Cc1[nH][nH]c(=O)c1C(c1ccc(-c2ccc(Cl)cc2)o1)c1c(C)[nH][nH]c1=O 10.3%
CCC(=O)Nc1c(C)n[nH]c1C -6.7%
Cc1ccc(CN2CCN(/N=C/c3ccco3)CC2)c(C)c1 -2%
CCN(CC)CCN(C(=O)c1ccc(N2C(=O)CCC2=O)cc1)c1nc2cc3c(cc2s1)OCO3 -2.1%
C/C(=N\NC(=S)NC(C)C)c1ccc(C(C)(C)C)cc1 0.4%
O=C(C(=O)N1CCc2ccccc2C1)c1c[nH]c2ccccc12 40.6%
CC(C)(C)NC(=O)CN(C(=O)c1ccc(Cl)nc1)c1cccc2ccccc12 -2.9%
Cc1ccc(OCC(=O)NC(C)c2ccccc2)c([N+](=O)[O-])n1 (centres undefined) -1.6%
CC(=O)c1sc(N/N=C/c2ccc(C(C)C)cc2)nc1C 13.5%
CCOn1c(=O)c(=O)n(O)c2ccccc21 -6.3%
Cc1ccc([N+](=O)[O-])c(OCCCNCC(C)O)c1 (centres undefined) -0.7%
O=c1oc(/C=C/c2ccccc2)nc2ccccc12 0%
CCc1nnc(NC(=O)CCCSc2nc3ccccc3[nH]2)s1 -4.4%
COc1cccc(OC)c1C(=O)OCC(=O)/C(C#N)=C(\C)N 0.2%
O=C(Nc1cccc(Cl)c1)c1cc([N+](=O)[O-])ccc1N1CCN(CCO)CC1 2.5%
Cn1c(=N)n(CC(O)c2cccs2)c2ccccc21 (centres undefined) -2%
C=CCNc1scc(-c2ccccc2)[n+]1CC=C -7.7%
O=c1c(-c2ccccc2)coc2cc(O)ccc12 -6.9%
Cc1ccc2[nH]c(=O)c(CN(CC3COCCO3)C(=O)Nc3ccccc3C)cc2c1 (centres undefined) -4.6%
CC(=O)Nc1ccc(Nc2c3ccccc3nc3ccccc23)cc1 2.2%
CCS(=O)(=O)C1=NSC2=NC(=O)/C(=C\c3cc(C)n(-c4cccc(OC)c4)c3C)C(=N)N21 1.7%
COc1cccc(N(Cc2nnc3n2CCCCC3)C(=O)Nc2ccccc2F)c1 -2.9%
Cc1cc(-c2n[nH]c(=S)n2-c2ccc(C)c(C)c2)no1 -3%
CCN1CCN(C(C(=O)NC2CCCC2)c2cc3c(cc2[N+](=O)[O-])OCO3)CC1 (centres undefined) -2.4%
CC(C)OC(=O)Cn1nc(C(F)(F)F)c2c1CCCC2 -1.6%
COc1cc(C(=O)Nc2cc(C(F)(F)F)ccc2-n2cncn2)cc(OC)c1OC -1.7%
Cc1nc(CC(=O)NNS(=O)(=O)c2ccc(F)c(Cl)c2)cs1 -6.6%
Cc1cccc(NC(=O)c2ccc3nsnc3c2)c1C -1.2%
O=C(NCCN1C(=O)S/C(=C\c2cccnc2)C1=O)c1cccc(OC(F)F)c1 -0.3%
CCOCCCNC(=O)C(NC(=O)Cc1c[nH]c2ccccc12)c1ccc(OC)cc1 (centres undefined) 2.4%
O=C1OC(OC(=O)c2ccccc2Br)C(N2CCOCC2)=C1Cl (centres undefined) 4.1%
O=C(COc1ccccc1)Nc1ccc(N2CCN(C(=O)c3cccs3)CC2)cc1 -2.1%
COc1ccc(Cl)cc1NC(=O)[C@@H]1CCCN1C(=O)c1cccs1 1%
Cc1ccc(C(=O)COC(=O)CCCC(=O)NC2CCCCC2)cc1[N+](=O)[O-] -4.3%
NS(=O)(=O)c1ccc(CCNC(=O)c2ccc(Cl)cc2[N+](=O)[O-])cc1 5.9%
O=C(NCc1cccs1)C(=O)NCC1OCCCN1S(=O)(=O)c1ccc(F)cc1 (centres undefined) 0.7%
COc1ccc(Cl)cc1NC(=O)CN(C)Cc1ccc(OC)c(OC)c1 2.3%
NS(=O)(=O)c1ccc(NC(=O)/C=C/c2ccccc2Cl)cc1 6.2%
Cc1c(NC(=S)Nc2ccccc2)c(=O)n(-c2ccccc2)n1C 4.8%
O=C(CCc1ccc(S(=O)(=O)N2CCOCC2)cc1)NN=C1CCCCCCC1 -2%

From PubChem BioAssay AID1135 (Sanford-Burnham Center for Chemical Genomics, 2008)
